Potency and affinity values are given separately. Inconclusive results are not listed. A call without a number means that no potency is given here. Calls of active or inactive are those of the source.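 Rule for the calls: active = samples whose fitted half-maximal inhibition concentration is no more than ten times the top valid dose tested; inconclusive = flat response between -70 and -30, or invalid curve fit; inactive = flat within 30 of zero, potency above limit, or signal rising.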
Biological target: Trypsin (Sus scrofa) (UniProt P00761)
Experiment: trypsin protease activity blockade – biochemical, quenched peptide fluorescence, cherry-pick, selectivity assay for Rce1 protease inhibitor project, dose response (AID 488789);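 note: more negative means stronger trypsin inhibition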

Trypsin (Sus scrofa), sequence (P00761 whole entry, looked up): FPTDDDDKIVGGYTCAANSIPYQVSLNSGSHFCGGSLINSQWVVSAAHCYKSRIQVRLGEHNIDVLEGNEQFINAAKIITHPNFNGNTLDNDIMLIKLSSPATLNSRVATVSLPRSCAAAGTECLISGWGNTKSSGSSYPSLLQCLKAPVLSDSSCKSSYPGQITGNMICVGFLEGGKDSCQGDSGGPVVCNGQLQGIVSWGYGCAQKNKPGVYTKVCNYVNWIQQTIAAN

COc1ccc(C2/C=C\CN(C(=O)c3ccc(C)cc3)[C@H](Cc3ccccc3)C(=O)N2Cc2ccc(F)cc2)cc1 (some centres not stated)
outcome: inactive

Nc1nc2n[nH]nc2c(=O)[nH]1
outcome: inactive

Cn1c(CCNS(=O)(=O)c2ccccc2)nnc1SCc1cccnc1
outcome: inactive

Cc1cc(C)cc(Nc2nc(-c3ccc(S(=O)(=O)N4CCCC4)cc3)cs2)c1
outcome: inactive

CCOc1cccc(-c2c(C(=O)N/N=C/c3cccs3)nnn2-c2nonc2N)c1
outcome: inactive

O=C(O)c1ccc2cccc(Cl)c2c1O
outcome: inactive

COc1cc(C(=O)OCC(=O)Nc2ccc(SC(F)F)cc2)cc(OC)c1OC
outcome: inactive

c1cnn(Cc2cnc(N3CCOCC3)s2)c1
outcome: inactive

CN(C(=O)c1ccc2c(c1)SC1=NS(=O)(=O)CCN12)C(c1ccccc1)c1ccccc1
outcome: inactive

Cc1ccc(-c2nc(Nc3ccc(N4CCOCC4)cc3)c3ccccc3n2)cc1
outcome: inactive

CCn1nnnc1SCC(=O)Nc1nc(C)c(C)s1
outcome: inactive

CCN(CC)CCNC(=O)c1[nH]c2ccc(OCc3ccccc3)cc2c1C
outcome: inactive

O=C(CCNS(=O)(=O)c1ccc2[nH]c(=O)oc2c1)NCc1ccccc1
outcome: inactive

CCn1cc(/C=C(\NC(=O)c2ccccc2F)C(=O)N2CCOCC2)c2ccccc21
outcome: inactive

COc1ccc2cc(C(=O)C3CCCN(C(=O)c4cc(=O)n(C)c(=O)n4C)C3)ccc2c1 (configuration not stated)
outcome: inactive

COc1cccc(-c2nc(C#N)c(N3CCN(C(=O)c4ccco4)CC3)o2)c1
outcome: inactive

COc1ccc(-c2oc3ncn(Cc4ccco4)c(=N)c3c2-c2ccc(OC)cc2)cc1
outcome: inactive

Cc1cccc(N2CCc3c2nc2ccc(Br)cc2c3N)c1
outcome: inactive

COC(C/C=C/C(=O)[C@H](C)OCc1ccccc1)OC
outcome: inactive

CC(C)c1ccc(NC(=O)COc2nncc3ccccc23)cc1
outcome: inactive

Nc1nonc1-n1nnc(C(=O)N/N=C/c2ccoc2)c1CSc1ccccc1
outcome: inactive

COc1ccc2[nH]c(C(=O)NCCCn3ccnc3)cc2c1
outcome: inactive

Cn1c(CN2CCOCC2)c(C#N)c2ccccc21
outcome: inactive

COc1cc(-c2nc3ccccn3c2/N=C/c2ccccc2)ccc1O
outcome: inactive

CN1CCN(Cc2c(C(=O)N/N=C/c3cccc(Br)c3)nnn2-c2nonc2N)CC1
outcome: inactive

O=C(O)c1ccc(N/N=C/c2ccc(-c3ccccc3Cl)o2)cc1
outcome: inactive

COc1ccc(NS(=O)(=O)c2ccc3oc(=O)c4[nH]c(=O)c(=O)n(C)c4c3c2)cc1
outcome: inactive

c1coc(-c2ccnc3ncnn23)c1
outcome: inactive

CC(C)CC(=O)Nc1ccc2oc(-c3cccnc3)nc2c1
outcome: inactive

O=C(Nc1ccc2c(c1)CCC2)c1ccccc1Br
outcome: inactive

Cc1ccccc1NS(=O)(=O)c1ccc(C(=O)NCC(c2ccccc2)N(C)C)cc1 (configuration not stated)
outcome: inactive

CCn1cc(/C=C(\NC(=O)c2ccccc2Cl)C(=O)N2CCOCC2)c2ccccc21
outcome: inactive

COc1ccc(C2c3c(ncn(CCN4CCOCC4)c3=N)Oc3ccc4ccccc4c32)cc1 (configuration not stated)
outcome: inactive

CCN(CC)CCN(C(=O)c1ccc2ccccc2c1)c1nc2ccc(F)cc2s1
outcome: inactive

c1ccc(Nc2cccc(Nc3ccccc3)n2)cc1
outcome: inactive

O=S(=O)(c1ccccc1)c1nc(-c2ccco2)oc1N1CCCCC1
outcome: inactive

CCOC(=O)c1ccc(NC(=O)N2CCN(Cc3ccccc3)CC2)cc1
outcome: inactive

From PubChem BioAssay AID488789 (Broad Institute, 2010)
